Assay results published in PubChem BioAssay AID686978 (National Center for Advancing Translational Sciences (NCATS), 2013).
Among all 420,000 compounds or so, about 64,000 (15%) were called active. Inconclusive results (about 27%) are left out. These entries were drawn from the full list. A number with no mark means an inactive call. Calls come from the whole dose curve; as a rule, active = well fitted inhibition curve with a large enough effect; inconclusive = small, poorly fitted or top-dose-only effect; inactive = flat fitted curve, though single readings scatter. Square brackets hold non-standard residues; d marks the D form. Peptide text beside a SMILES is read from it. ξ: configuration not given here. Ac5c = NC1(C(=O)O)CCCC1; ξS = NC(CO)C(=O)O

assay: qHTS for Inhibitors of human tyrosyl-DNA phosphodiesterase 1 (TDP1): qHTS in cells in absence of CPT; conditions: DT40 Tdp1-/- hTDP1 cells, no CPT, ATP luminescence, 48 h; activity change, negative = growth inhibition: at 46.2 µM (top of the series); note: nearly all actives have a fitted effect of over 55% in size
Procedure, shortened: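 Growth of hTDP1-complemented DT40 Tdp1-knockout cells is measured by ATP luminescence after at least 48 hr compound exposure at 37 °C, with DMSO substituting for the 20 nM CPT used in the parallel screen.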
% is set by controls: 0 for no effect and ±100 for the full control effect; potency is the fitted concentration of half-maximal effect.

SMILES | activity change, negative = growth inhibition [%] | Potency
O=C(CN1CCN(C(=O)c2ccco2)CC1)Nc1ccc(Cl)c(C(F)(F)F)c1 |  | 16.4 µM (active)
Cc1cccc(NC(=O)c2nc(S(=O)(=O)Cc3ccccc3)ncc2Cl)c1 |  | 2.06 µM (active)
CCCS(=O)(=O)Nc1c(C(=O)O)[nH]c2ccccc12 | 1.22 | 
COc1ccccc1NC(=O)Cn1cnc2ccc(S(=O)(=O)N3CCC(C)CC3)cc2c1=O |  | 23.1 µM (active)
N#Cc1ccc(S(=O)(=O)NCC(=O)OCC(=O)NCCc2ccccc2)cc1 | 19.7 | 
COc1ccc(-c2c(C#N)cnc(C)c2C)c(O)c1OC | -27.4 | 
O=C(CNS(=O)(=O)c1ccccc1)NCC(=O)OCc1ccccc1F | -1.4 | 
COC(=O)c1ccc(NC(=O)CSc2nnc(CNc3ccc(OC)cc3)n2C)cc1 | -4.03 | 
COc1cc(Cl)c(C)cc1NC(=O)CSc1nnc(CN2CCCC2)o1 | 21.9 | 
CCCNC(=O)N1CCC(c2ccc3c(c2)OCO3)CC1 | 5.53 | 
Cc1ccccc1Nc1nc(N)nc(COC(=O)CCC(=O)c2ccc(F)cc2)n1 | -24 | 
c1ccc(CSCCc2ccncc2)cc1 | -29.7 | 
Cc1cc(OCc2ccc(C(=O)Nc3ccc(C(=O)O)cc3)o2)ccc1Cl | -17.3 | 
CCN(CC)c1ccc2oc(=O)c(C)nc2c1 |  | 5.8 µM (active)
CCOC(=O)c1ccccc1NC(=O)CCc1c(C)nc2c(c1C)c(=O)n(C)c(=O)n2C | -19.7 | 
CC(OC(=O)c1ccc(-n2cnnn2)cc1)C(=O)NCc1ccccc1 (stereo unspecified) | -20.2 | 
CC(=O)c1c(-c2ccccc2)c2ccccc2[nH]c1=O | -0.0692 | 
Cc1cc(C)nc(-n2nc(C)cc2NC(=O)c2ccc(F)cc2F)n1 |  | 6.51 µM (active)
COc1ccccc1CN1CCC(CNC(=O)c2cnn(-c3cccc(Cl)c3)c2C2CCN(C(=O)OC(C)(C)C)CC2)CC1 |  | 5.8 µM (active)
COc1ccc(-c2nc3scc(CCNS(=O)(=O)c4cc(F)ccc4OC)n3n2)cc1OC |  | 20.6 µM (active)
COc1ccc(Cl)cc1NC(=O)c1oc(C)nc1C | -4.86 | 
CC1Cc2ccccc2N1CC(=O)Nc1ccc2c(c1)OC(F)(F)O2 (stereo unspecified) | -23.1 | 

SMILES | activity change, negative = growth inhibition [%] | Potency
COc1ccc(NC(=O)CN(C)C(=O)c2cccc(S(=O)(=O)N3CCN(c4ccccc4)CC3)c2)cc1 |  | 20.6 µM (active)
COc1ccc([C@H]2CC(=O)C=C(c3ccc(CO)cc3)C2)cc1 | -19.7 | 
CC(C)(C)NC(=O)NC(=O)COC(=O)CCC1CCCCC1 | -5.88 | 
CSc1ncnc2sc(C)c(C)c12 | -11.7 | 
COc1ccc(-c2nnc(NC(=O)CS(=O)(=O)c3ccc(Cl)cc3)o2)c(OC)c1 | -0.822 | 
COc1ccccc1-n1ccnc1SCC(=O)NC(C)(C)C | -15.4 | 
O=C(CSc1ncn[nH]1)Nc1ccc(Br)cc1Br | -4.44 | 
O=S(=O)(c1ccc2nc(NCc3ccccc3Cl)ccc2c1)N1CCCCC1 |  | 10.3 µM (active)
CCCOc1ccc(C(=O)NCCc2ccccc2)cc1 | -5.72 | 
O=C(Nc1ccnc(-c2ccncc2)n1)c1cccs1 | 11 | 
COc1ccc(CCNC(=O)c2ccc(-n3c(C)cc4c3CCCC4)cc2)cc1OC |  | 18.4 µM (active)
COc1ccccc1NC(=O)CCC(=O)N1CC(C)Oc2ccc(C)cc21 (stereo unspecified) |  | 16.4 µM (active)
O=C(COC(=O)c1cc([N+](=O)[O-])ccc1NCc1ccccc1)NC1CCCCC1 | -26.8 | 
Cc1cc(=O)n2nc(N3CCCC(C(=O)NCCC4=CCCCC4)C3)sc2n1 (stereo unspecified) | -3.34 | 
O=C(O)c1c(NC(=O)N2CCCC2)sc2c1CCCC2 | -12.9 | 
O=C(CC1SC(N2CCCC2)=NC1=O)Nc1ccc(C(=O)NCCc2ccc(F)cc2)cc1 (stereo unspecified) | -12.2 | 
CCN(CC)C(=O)CCC(=O)Nc1ccc(C(=O)OC)cc1 | 1.08 | 
O=C(CCN1CCc2ccccc2C(O)(c2ccccc2)C1)c1ccc2c(c1)OCCO2 (stereo unspecified) |  | 2.91 µM (active)
Cc1cccc(-n2c(C)cc(/C=N/NC(N)=S)c2C)c1 |  | 5.8 µM (active)
O=C(CSc1ncccn1)NCCc1ccccc1 | -8.9 | 
FC(F)(F)c1nc(-c2ccccc2)ncc1-c1nnnn1-c1ccccc1 |  | 16.4 µM (active)
COc1ccc(N(CC(=O)NC(C)(C)C)C(=O)c2ccco2)cc1 | -10.6 | 

SMILES | activity change, negative = growth inhibition [%] | Potency
C=CCCC(=O)N1C[C@H]2CON(C)[C@H]2C[C@H]1c1cccc(Nc2ccccc2)c1 | -7.65 | 
CCOC(=O)C(CO)NC(=O)C1(NC(C)=O)CCCC1 (stereo unspecified) (Ac-[Ac5c]-[ξS]-OEt) | 18.1 | 
CC1CN(C(=O)c2cc(COc3c(F)cccc3F)on2)CCN1C (stereo unspecified) |  | inactive
CCOc1cc(/C=C(/C#N)c2ccc(Cl)cc2)cc(Cl)c1OCC(=O)O | 15.3 | 
CC(C)(C)C(=O)Nc1ccc(C(=O)N/N=C/c2ccccc2OC(=O)c2ccc(Cl)cc2Cl)cc1 |  | 11.6 µM (active)
Cc1ncc2c(c1CNS(=O)(=O)N(C)C)CCN(C(=O)c1ccccc1F)C2 | -14.2 | 
C=CCn1c(SCC(=O)Nc2nc3ccccc3s2)nnc1-c1ccccc1O | -19.3 | 
COC(=O)c1ccc(COC(=O)c2cnccn2)cc1 | -6.17 | 
CC(C)NC(=S)N1CCN(S(C)(=O)=O)CC1 | 1.33 | 
Cc1cc(/C=N/NC(N)=O)c(C)n1C1CCCCC1 | 2.04 | 
O=C(N1CCCC1)C12CC3CC(C1)CC(C(=O)N1CCCC1)(C3)C2 | -19 | 
Cn1cccc1C(=O)N1CCc2ccccc2C1 | 0.109 | 
O=S(=O)(NCCc1ccc(Cl)cc1)c1cccs1 | -21.2 | 
CC(NC(=S)Nc1ccccc1)C1COc2ccccc2O1 (stereo unspecified) | -13.7 | 
Cc1cccc(N(CC(O)CN(C)C)S(=O)(=O)c2ccccc2)c1 (stereo unspecified) | -22.2 | 
COc1ccc(NC(=O)CSCc2ccc([N+](=O)[O-])cc2)cc1OC | -29.2 | 
CCOc1ccc(S(=O)(=O)N2CCC(C(=O)OCc3ccc(OC)cc3)CC2)cc1 | -10.8 | 
CN(C)c1cccc(C(=O)N2CCC(n3nccc3NC(=O)C3CCOC3)CC2)c1 (stereo unspecified) | 1.6 | 
O=C1CC(c2ccccc2)C(=O)N2C(=O)CC(c3ccccc3)C(=O)N12 (stereo unspecified) | -3.36 | 
Cc1ccc(Oc2cc(NC(=O)CCCn3nc(C)c([N+](=O)[O-])c3C)cc([N+](=O)[O-])c2)cc1 |  | 18.4 µM (active)
Cc1cccc(C(=O)c2cccc(C)c2)c1 | -9.07 | 
O=C(CNC1CCCCC1)NCC1(c2ccccc2)CCCC1 |  | 23.1 µM (active)

SMILES | activity change, negative = growth inhibition [%] | Potency
NC(=O)C1(N2CCCCC2)CCN(C(=S)Nc2ccc(Cl)cc2)CC1 | -6.42 | 
COc1ccc(OC)c2c(N)c(C#N)c(C(F)(F)C(F)(F)F)nc12 | 3.02 | 
COc1cc(OC)c(C(=O)OCC(=O)N2CC(=O)Nc3ccccc32)cc1OC | 12.3 | 
COCCNC(=O)C(OC(=O)c1cccs1)c1ccc(F)cc1 (stereo unspecified) | -11.5 | 
CCOC(=O)c1cn(CC)c2cc(F)c(F)cc2c1=O | -3.3 | 
CCCCCCCCCCCC(=O)O | -27.7 | 
COC(C[C@@H](O)C[C@@H](O)[C@H](C)OCc1ccccc1)OC | -4.64 | 
CCc1ccc(CNC(=O)C2CCCN(c3nc4ccccc4o3)C2)cc1 (stereo unspecified) | -10.1 | 
O=C(OC12CC3CC(CC(C3)C1)C2)c1ccc(NCc2cc(O)ccc2O)cc1 |  | 1.64 µM (active)
O=S(=O)(c1cccc(Cn2nnc(-c3ccc(F)cc3)n2)c1)N1CCOCC1 |  | 20.6 µM (active)
CC1CN(Cc2ccccc2)C(=S)NC1=O (stereo unspecified) | -1.83 | 
C[C@@H]1CN([C@@H](C)CO)S(=O)(=O)c2ccc(-c3ccc(C(=O)N(C)C)cc3)cc2O[C@@H]1CN(C)Cc1ccccc1C(=O)O | 10.6 | 
Cc1nc(N2CCOCC2)sc1C(=O)NN | -0.716 | 
Cc1cccc2cc(CN(Cc3cccs3)C(c3nnnn3C3CCCC3)C(C)C)c(=O)[nH]c12 (stereo unspecified) | -20.3 | 
Cc1c(Cl)c([N+](=O)[O-])nn1CC(=O)NCCCN1CCOCC1 | 0.962 | 
Cc1ccc(C(C)C)cc1OCCN1CCCC1 | -3.11 | 
C/C(=C\c1ccco1)CN1CCC(N2CCC(C(=O)N3CCOCC3)CC2)CC1 | -28.9 | 
CCN(c1ccccc1)S(=O)(=O)c1ccc(N)cc1 | -11.5 | 
COc1ccc(S(=O)(=O)N2CCCC2CNC(=O)C(=O)NC2CC2)cc1 (stereo unspecified) | 11.9 | 
CCSc1nnc(-c2cc3c(s2)-c2ccccc2CC3)o1 | -24 | 
CCC1CN(CCNC(=O)c2cccc(C)n2)Cc2cc(OC)ccc2O1 (stereo unspecified) | -22.3 | 
O=c1[nH]c(SCc2ccccc2)nnc1-c1ccccc1 | -13.7 | 

SMILES | activity change, negative = growth inhibition [%] | Potency
Cc1ccc(N(C(=O)c2ccc(CN3CCOCC3)o2)C(C(=O)NCCC(C)C)c2cccs2)c(C)c1 (stereo unspecified) | 4.05 | 
Brc1ccc(C2CC(c3ccccc3)=Nc3ccccc3N2)cc1 (stereo unspecified) |  | 23.1 µM (active)
CN1CCN(CCCCOc2cccc3ccccc23)CC1 |  | 16.4 µM (active)
CCCCc1cc2c(s1)CCCC/C2=N/O | -9.17 | 
CCOCCOCCC(C(=O)O)P(=O)(c1ccccc1)c1ccccc1 (stereo unspecified) | 9.02 | 
CC(NC(=O)c1ccc(S(=O)(=O)Nc2ccccc2)cc1)c1ccc(S(N)(=O)=O)cc1 (stereo unspecified) | 3.6 | 
O=P(O)(O)OC[C@H](O)CO | -1.46 | 
CN(C)c1ccc2c(=O)[nH][nH]c(=O)c2c1 | 0.253 | 
CC(C)(C)c1nnc(N/N=C/c2ccc(O)cc2)n(N)c1=O | -21.3 | 
Cc1cc(=O)oc2c(C)c(OCC(=O)NCCc3ccc(S(N)(=O)=O)cc3)ccc12 | 2.29 | 
Cc1noc(C)c1C(=O)NCC1COc2ccccc2O1 (stereo unspecified) | 0.0516 | 
COc1ccc(CC(=O)Nc2nc(-c3ccc(F)c(F)c3)cs2)cc1OC |  | 6.51 µM (active)
CCCC(=O)N1CCC1(C)C(=O)NS(=O)(=O)c1ccc(Cl)cc1 (stereo unspecified) | -1.28 | 
CCOc1ccccc1CNC(=O)c1ccc2c(c1)nc1n2CCC(C)C1 (stereo unspecified) | -5.23 | 
CC(C)C(=O)Nc1ccc2oc(=O)ccc2c1 | 9.1 | 
O=S(=O)(c1ccccc1)N1CN(Cc2ccc(F)cc2)c2nc3ccccc3nc21 | -29.9 | 
CC(=O)c1ccc(S(=O)(=O)NCCC(=O)N2CCN(c3ccccn3)CC2)cc1 | -23.6 | 
Cc1nc(Cl)cc(N/N=C/c2ccccc2)n1 | -0.294 | 
